# High-throughput results as filed in PubChem.
# RECQ1 helicase: RECQ1 (human) helicase inhibition. Potency, µM (doses to about 57.3 µM), actives largely listed as inhibitors. P46063. RECQ1 DNA unwinding, red fluorescence kinetic read. AID 2549. 240,000 tested, 0.54% active; note: nearly all actives have a fitted effect of over 30% in size
#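 50 nM RECQ1T1 preincubated 15 min with compound in Tris pH 8.0 buffer with MgCl2, DTT, Tween-20 and 2.5 ug/ml poly(dI-dC); started with 200 nM TAMRA/BHQ-2 forked duplex and 2 mM ATP. Unwinding read as fluorescence (525/598 nm), two reads 2 h apart.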
# PKM2 activator: PKM2 (human) enzyme activation; Potency, µM (highest dose often 57.5 µM), actives largely listed as activators; P14618; 260,000 tested, 0.34% active; AID 1631; purified PKM2, Kinase-Glo ATP luminescence, activation; response scale: 0% is enzyme alone, no compound; note: nearly all actives have a fitted effect of over 55% in size
#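 Purified hPK-M2 (>95%) run at intermediate activity with 0.1 mM ADP and 0.5 mM PEP in 50 mM imidazole pH 7.2, KCl, MgCl2; 1 h room temperature. ATP formed read by Kinase-Glo luminescence; normalized to uninhibited and no-enzyme controls.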
# KDM4E inh: JMJD2E (human) inhibition | B2RXH2 | JMJD2E catalytic domain, FDH-coupled NADH fluorescence (FDH is formaldehyde dehydrogenase) | Potency, µM (doses to about 57.1 µM), usual class: inhibitors | 230,000 tested, 1.6% active | AID 2147; active = well fitted inhibition curve with a large enough effect, not every such curve was filed as active; inconclusive = small, poorly fitted or top-dose-only effect, or another doubt; inactive = no such curve, though single readings can be large or run the other way; note: nearly all actives have a fitted effect of over 50% in size
# Target sequence (B2RXH2 1-337 limits assumed): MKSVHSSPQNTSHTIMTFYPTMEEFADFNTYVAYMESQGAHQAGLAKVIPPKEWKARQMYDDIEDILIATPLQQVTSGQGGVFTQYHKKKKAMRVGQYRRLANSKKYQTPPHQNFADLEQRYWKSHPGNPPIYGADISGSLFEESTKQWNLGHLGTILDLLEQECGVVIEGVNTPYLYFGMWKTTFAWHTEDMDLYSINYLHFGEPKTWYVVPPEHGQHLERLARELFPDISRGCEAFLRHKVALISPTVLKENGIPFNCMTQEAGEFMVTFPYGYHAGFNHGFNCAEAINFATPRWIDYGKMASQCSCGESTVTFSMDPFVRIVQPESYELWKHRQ
# APE1 inh: inhibitors of human APE1 endonuclease; P27695; recombinant APE1, TAMRA/BHQ-2 abasic DNA cleavage fluorescence; Potency, µM (series often up to 65.8 µM), actives largely listed as inhibitors; 350,000 tested, 0.35% active; AID 2517; note: nearly all actives have a fitted effect of over 55% in size
# Target sequence (P27695 whole entry, looked up): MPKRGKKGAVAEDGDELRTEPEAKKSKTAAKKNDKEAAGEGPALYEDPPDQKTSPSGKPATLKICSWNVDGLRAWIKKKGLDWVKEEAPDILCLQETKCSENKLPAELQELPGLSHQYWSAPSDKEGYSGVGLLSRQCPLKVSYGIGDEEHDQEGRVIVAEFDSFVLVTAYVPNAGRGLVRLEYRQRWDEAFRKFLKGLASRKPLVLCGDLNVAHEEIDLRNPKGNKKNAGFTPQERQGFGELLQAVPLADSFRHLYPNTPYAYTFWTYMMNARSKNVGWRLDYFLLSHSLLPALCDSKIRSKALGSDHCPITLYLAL
#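 Kinetic fluorescence read (525 ex/598 em nm, three reads 60 s apart) of AP-site incision; signal = third minus first read. Enzyme 0.75 nM, dual-labelled THF duplex 50 nM, compound preincubation 15 min RT.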
# BLM helicase inh: Bloom syndrome helicase (human) inhibition | AID 2528 | 350,000 tested, 0.2% active | recombinant BLM DNA unwinding, fluorescence dequenching | Potency, µM (series often up to 56.1 µM), usual class: inhibitors | P54132; note: nearly all actives have a fitted effect of over 35% in size
# Hits are given with their value; - = inactive; ? = inconclusive; . = no result given; ! = repeats disagree; [ ] = another dose, or the depositor's remark. The full list was thinned out, with hits kept by preference. Unless noted, calls come from the whole dose curve; as a rule, active = well fitted curve in the direction sought with a large enough effect; inconclusive = small, poorly fitted or top-dose-only effect, or another doubt; inactive = no such curve, though single readings can be large; an effect the other way counts as inactive or inconclusive.
SMILES,RECQ1 helicase,PKM2 activator,KDM4E inh,APE1 inh,BLM helicase inh
CCn1c(SCc2nc3ccccc3c(=O)[nH]2)nc2ccccc21,-,-,-,-,-
CCOc1cc(/C=C(\C#N)C(N)=O)ccc1OS(=O)(=O)c1ccccc1,-,14.1µM,-,-,-
Cc1ccc(C(=O)C2=C(O)C(=O)N(c3ncccn3)C2c2cccc(Cl)c2)o1 (stereo not drawn),-,6.3µM,-,-,-
CCCCCCN(C(=O)CCCCCN1C(=O)NC(c2ccccc2)C(C(=O)OCc2ccccc2)=C1C)C(C(=O)NCCCC)c1ccc(OCC(=O)OC)c(C(=O)OC)c1 (stereo not drawn),-,-,-,-,-
CCc1oc(C(=O)O)cc1CN(CC)CC,-,-,-,-,-
COc1cc(OC)c2c(c1C(CCN1CCCC(C)C1)c1ccc(N(C)C)cc1)OC(=O)CC2c1ccc(N(C)C)cc1 (stereo not drawn),-,.,.,-,-
CC(C)OC(=O)/C(C#N)=C/c1ccc(-c2ccc(SC(F)F)cc2)o1,-,-,?,-,-
CC1=CC(C)(C)N2C(=O)C(=Nc3ccc(O)cc3)c3cccc1c32,-,?,13µM,?,32µM
Cc1c2cc(O)c(=O)cc-2oc2cc(O)c(O)cc12,10µM,?,?,0.79µM,14µM
C[C@]12C[C@@](C)(C=C1/C=C/c1ccc(C(F)(F)F)cc1)C(=O)C[C@H]2c1ccc(C(F)(F)F)cc1,-,.,-,-,-
Cn1nnnc1SCC(=O)NCc1ccco1,-,-,-,-,-
COC(=O)C1=C(C)NC(=O)/C1=C\c1cc(C)n(-c2cccc(C)c2)c1C,-,-,-,-,-
CC(=O)Nc1c(S(=O)(=O)c2ccccc2)c2nc3ccccc3nc2n1Cc1ccccc1,-,-,?,-,-
Cc1cc(C)n(-c2ncc3c(n2)N(CCO)CCOC3=O)n1,-,-,?,-,-
O=C1NN(c2ccccc2)C(=O)/C1=C/c1ccc(Sc2cccc3ccccc23)o1,20µM,-,-,-,?
COC(=O)N/N=C/c1cc(C)n(-c2ccccc2)c1C,-,-,?,-,-
Cc1noc(/C=C/c2ccco2)c1S(=O)(=O)N1CCC(C(=O)N2CCc3ccccc3C2)CC1,?,20µM,-,-,?
CCCCOP(=O)(c1ccc(N(C)C)cc1)C(O)c1ccncc1 (stereo not drawn),-,?,22µM,-,-
COc1ccc(OC)c(C2Nc3c(Cl)ccc(C(=O)O)c3C3C=CCC32)c1 (stereo not drawn),-,-,?,-,-
COc1cc(/C=C2\N=C3CCCCCN3C2=O)ccc1O,-,-,-,-,-
COC(=O)[C@H](Cc1ccccc1)NC(=O)O[C@@H]1C(=O)c2cc(OC)ccc2O[C@H]1c1cccc(OC)c1,-,.,?,-,-
COC(=O)C(C(=O)OC)C1O[C@@]23COCCC2(C)C3c2ccccc21 (stereo partly drawn),-[11.5 µM],.,.,?,-[12.4 µM]
CCCC/C=C/C(NC(=O)c1ccco1)c1ccccc1 (stereo not drawn),-,-,?,-,-
C1=CC2c3ccccc3NC(c3ccncc3)C2C1 (stereo not drawn),-,-,?,?,-
Cn1cnnc1Sc1cc(N2CCN(S(=O)(=O)c3ccccc3)CC2)ccc1[N+](=O)[O-],-,0.22µM,-,-,-
SMILES,RECQ1 helicase,PKM2 activator,KDM4E inh,APE1 inh,BLM helicase inh
CC(C)C[C@@H](/C=C/S(C)(=O)=O)NC(=O)[C@H](CC(C)C)NC(=O)[C@H](CC(C)C)NC(=O)OCc1ccccc1,-,.,.,-,.
COc1ccccc1CNc1ncnc2ccc(-c3ccccc3C#N)cc12,-,.,.,-,-
CN(C)c1ccc(N/C=C/C(=O)C(C)(C)C)cc1,-,-,7.1µM,-,-
CCCc1c(C)[nH]c2ccc(C(=O)O)cc2c1=S,14µM,-,?,22µM,-
CCOc1cc(C=O)cc(N=Nc2cccc([N+](=O)[O-])c2)c1O,.,-,.,-,-
COc1ccc(/C=N/Nc2nnc(C)n2N)cc1OC,-,-,14.1µM,-,-
C=CCc1cccc(/C=N/NC(=O)CCCNc2ccc(C)cc2)c1O,-,-,?,-,-
O=c1cc(CSc2nnnn2-c2ccccc2)nc2scc(-c3ccccc3)n12,-,25µM,?,-,-
Cc1ccc(Nc2nc(N)c([N+](=O)[O-])c(NCCO)n2)cc1C,-,-,-,-,-
CC(=O)Nc1c([N+](=O)[O-])cc2[nH]c(=O)[nH]c2c1[N+](=O)[O-],-,-,25.1µM,-,-
CC1(C)CC(=O)C(N=Nc2ccc(C(F)(F)F)cc2[N+](=O)[O-])=C(O)C1,-,-,12.6µM,?,-
C[C@H]1Cc2c(COc3ccccc3)nc3c(c2CO1)CN(C(=O)c1cccnc1)CC3,-[11.5 µM],-[11.5 µM],-[11.4 µM],-[12.4 µM],-[12.4 µM]
Cc1ccc2nc(COc3ccccc3NC(=O)c3ccc(F)cc3)cc(=O)n2c1,.,.,.,.,-
COc1ccc(S(=O)(=O)Nc2ccc3c(c2)OCO3)cc1,-,25µM,-,-,-
CCNC(=O)[C@H]1O[C@@H](n2cnc3c(N)nc(NCCc4ccc(CCC(=O)O)cc4)nc32)[C@H](O)[C@H]1O,-,.,?,-,.
CN(C)c1ccc2c(-c3ccccc3)c3ccc(=[N+](C)C)cc-3oc2c1,28µM,.,.,28µM,28µM
O=c1[nH][nH]c(=S)n1C1CCCCC1,-,-,2.8µM,-,-
COc1cccc(/C=N/NC(=O)c2cc3c(OC)cccc3[nH]2)c1O,-,?,25µM,-,-
CC1(C)OC(c2ccccc2)=C/C(=C\C=N\NC(=O)c2ccncc2)O1,-,-,22.4µM,?,-
Cc1cc(-c2ccc(N=Nc3c(S(=O)(=O)O)cc4cc(S(=O)(=O)O)cc(N)c4c3O)c(C)c2)ccc1N=Nc1c(S(=O)(=O)O)cc2cc(S(=O)(=O)O)cc(N)c2c1O,.,.,.,0.47µM,-
O=C(CNC1CCCC1)Nc1ccc(N2CCCCCC2)cc1,-,-,8.9µM,-,-
COc1cc([N+](=O)[O-])ccc1NC(=O)CSc1nccn1C,-,12.6µM,-,-,-
Cc1ccc(F)cc1-c1ccc(C(=O)N=C(N)N)o1,-,.,.,?,-
COC(=O)N/N=C/c1cc(C)n(-c2ccc(Br)cc2)c1C,-,-,25.1µM,-,-
COc1cc(/C=N/Nc2ccc(F)cc2F)cc(OC)c1O,-,-,7.94µM,-,-
SMILES,RECQ1 helicase,PKM2 activator,KDM4E inh,APE1 inh,BLM helicase inh
COc1ccc(C2Nc3ccccc3C(=O)N2Cc2ccco2)cc1COc1ccc(F)cc1 (stereo not drawn),-,14µM,-,-,-
COc1ccc(C2C(C(=O)Nc3ccccc3)=C(C)Nc3c(C(=O)Nc4ccccc4)cnn32)cc1 (stereo not drawn),.,.,.,.,-
N#CCCSc1ccccc1NC(=O)c1ccc(S(=O)(=O)N2CCCC2)cc1,-,20µM,-,-,-
C=Cc1ccc(S(=O)(=O)O)cc1,-,.,.,14.1µM,-
Cc1nc2c(c(=O)n1CCC1=CCCCC1)c1nc3ccccc3nc1n2/N=C/c1ccco1,28µM,-,?,?,-
Cc1ccc(S(=O)(=O)c2c(N)n(-c3ccccc3)c3nc4ccccc4nc23)cc1,-,-,?,?,-
